Target: Alpha-bungarotoxin (Bungarus multicinctus) (UniProt P60615)
Assay: alpha-bungarotoxin binders on microarray, profiling panel, artefact control for SMM control protein annotation, biochemical, small-molecule microarray, Alexa647 label, 635/667 nm fluorescence (AID 1117)
Details: alpha-BTX-A647 binding fluorescence, higher = more signal

Alpha-bungarotoxin (Bungarus multicinctus), sequence (P60615 whole entry, looked up): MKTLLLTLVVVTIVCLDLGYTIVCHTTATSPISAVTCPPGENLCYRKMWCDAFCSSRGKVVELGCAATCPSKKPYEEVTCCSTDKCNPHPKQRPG

SMILES | composite z-score
Cc1ccccc1C(O)C1C=CC2C(=O)N(c3ccccc3)C(=O)C2N1Nc1ccc(C(C)C)cc1 (stereo not given) | 1.16
CCS[C@H]1[C@@H](C(=O)O)[C@H](c2ccc(C)cc2)N(S(=O)(=O)c2ccc(C)cc2)[C@@H]1CC | 0.834
COc1cc(NN2C(C(O)c3ccco3)C=CC3C(=O)N(c4ccccc4)C(=O)C32)cc(OC)c1OC (stereo not given) | 0.425
CNS(=O)(=O)c1ccc(C)cc1 | 0.514
O=C1N(Cc2ccccc2)c2ccccc2[C@@H]2OC(c3ccc(OCCCO)cc3)=N[C@]12CCS(=O)(=O)c1ccccc1 | 1.48
COc1cc2c(cc1O)C(C1CC1)N(Cc1sc3ccccc3c1Cl)CC2 (stereo not given) | 0.281
Oc1ccc2cc[n+](Cc3sc4ccccc4c3Cl)cc2c1 | 1.02
CC(C)N1C(=O)C[C@@](C(=O)NCC(F)(F)F)(c2ccc([N+](=O)[O-])cc2)[C@H]1c1ccc(CO)cc1 | 0.259
COCCCNC(=O)[C@@]1(C)c2ccccc2C(=O)N(C(C)C)[C@H]1c1ccc(CO)cc1 | 0.547
COCCOC(=O)N1C(=O)[C@@]2(c3cc(C#CCC(C(=O)OC)C(=O)OC)ccc31)[C@H](c1ccccc1OCCO)N1[C@H](c3ccccc3)[C@H](c3ccccc3)OC(=O)[C@H]1[C@@H]2C(=O)N1CCN(c2ncccn2)CC1 | 0.771
CCOC(=O)[C@H]1C/C=C/C[C@H](C(=O)OCC)C(=O)O[C@H]2[C@@H](OC)O[C@H](CO)[C@@H](OC(=O)c3c(OC)cccc3OC)[C@@H]2OC1=O | 1.1
C=C(COC)/C(=C/C[C@@H](OC(=O)c1ccncc1)c1ccc(CO)o1)c1cc(C(=O)OC)ccc1OC | 0.702
CC(C)N1C(=O)c2ccccc2[C@](C)(C(=O)NCCN2CCOCC2)[C@@H]1c1ccc(CO)cc1 | 0.0722
COCCCNC(=O)[C@@H]1c2ccccc2C(=O)N(Cc2ccccc2Cl)[C@H]1c1ccc(CO)cc1 | -0.195
CC(C)NC(=O)[C@@]1(c2ccc([N+](=O)[O-])cc2)CC(=O)N(C2CCCCC2)[C@@H]1c1ccc(CO)cc1I | -0.174
C=C(CCCC)/C(=C/C[C@H](OC(C)=O)c1ccccc1OCCO)c1cc(C(=O)OC)ccc1OC | 0.439
COCCOC(=O)N1C(=O)[C@@]2(c3cc(C#Cc4ccc(OC)cc4)ccc31)[C@H](c1ccc(O)cc1)N1[C@H](c3ccccc3)[C@H](c3ccccc3)OC(=O)[C@H]1[C@@H]2C(=O)N1CCc2cc(OC)c(OC)cc2C1 | 0.317
O=C1C2C=CC(C(O)Cc3ccccc3)N(n3cnnc3)C2C(=O)N1Cc1ccccc1 (stereo not given) | 0.165
C=CC[C@]1(C(=O)NCc2ccccc2)N=C(c2ccc(OCCCO)cc2)O[C@H]1c1ccccc1N=[N+]=[N-] | 1.65
CCOC(=O)C[C@H]1[C@H](OC(=O)c2ccc(C(=O)c3ccccc3)cc2)[C@@H](NC(=O)c2ccc3ccccc3n2)c2cc(OCCCO)ccc2N1C(=O)c1ccccc1 | 1.05
CN(C)C(=O)[C@@]1(CCS(=O)(=O)c2ccccc2)COC(c2ccc(OCCCO)cc2)=N1 | 0.301
COc1ccccc1CN1C(=O)c2ccccc2[C@@H](C(=O)NC2CC2)[C@@H]1c1ccc(CO)cc1 | 1.3
COC(=O)[C@H](Cc1ccccc1)N[C@@H](/C=C/C1CC1)[C@H](O)Cc1ccccc1 | 0.342
O=C1C2C=CC(C(O)c3cccc4ccccc34)N(Nc3ccccc3F)C2C(=O)N1c1ccccc1 (stereo not given) | 2.15
O=C(CS)NCCCCCCNC(=O)[C@@H]1C[C@@H]2C(=O)N[C@@H](Cc3ccccc3)C(=O)N2[C@@H]1c1cccc(OCCO)c1 | 1.2
NC(=O)NCC#Cc1ccc2c(c1)[C@]1(C(=O)N2)[C@H](C(N)=O)[C@H]2C(=O)O[C@H](c3ccccc3)[C@H](c3ccccc3)N2[C@@H]1c1ccc(O)cc1 | 2.12
CCCC[C@@H]1C[C@H]1[C@@H](NC(=O)c1cccs1)c1ccc(-c2ccccc2)cc1 | -0.474
C=CCOC(=O)[C@H]1[C@@H]2C(=O)O[C@@H](c3ccccc3)[C@@H](c3ccccc3)N2[C@@H](c2ccc(OCCOC(=O)[C@@H]3C[C@@H]4C(=O)N[C@@H](CCCCNC(C)=O)C(=O)N4[C@@H]3c3ccc(O)cc3)cc2)[C@]12C(=O)Nc1ccccc12 | 2.51
CCCCCCc1nc(-c2ccc(OC)nc2)cc2c1[Si](C(C)C)(C(C)C)O[C@H]2c1ccccc1 | 0.0237
CC(C)C(CO)N1C(=O)[C@@H]2C3C(=O)OCCC/C=C\[C@H]3OC23C=CCN(CCN2CCOCC2)C(=O)[C@@H]13 (stereo not given in full) | -1.6

From PubChem BioAssay
